A short description of assay [1]: Nrf2 qHTS screen for inhibitors: Validation (AID 493153). Particulars: viability change: measured here: cytotoxicity max response. The essentials:
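A549 cells carrying an ARE-driven firefly luciferase reporter, in 5% FBS OPTI-MEM, were treated with compounds in concentration-response for 18-24 h at 37°C. Viability was read by CellTiter-Fluor fluorescence, then Nrf2 activity by luciferase luminescence.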

Assay [2] in a line: qHTS for Inhibitors of Cell Surface uPA Generation: Validation Assay (AID 493164).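 Note: RAW 264.7 macrophage cells exposed to compound for 18 h; 0% is about no effect.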 The essentials:
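RAW 264.7, 4000 cells/well, o/n plating; cpd 7-pt 1:5 dilution 2.45 nM–38.3 uM final; 18 h, 37 C/5% CO2; ATP-Lite, 5 s luminescence exposure.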
For orientation: qHTS replaces the single test concentration by a dilution series.

Assay [3] has as its target Galactokinase (Homo sapiens) (UniProt P51570). Briefly: qHTS Validation Assay for Inhibitors of Human Galactokinase (GALK) (AID 493189). Note: 0% is about no effect. The essentials:
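GALK (5 nM) with 35 uM ATP and 100 uM galactose in HEPES pH8.0, MgCl2, NaCl, DTT, BSA; 1 h at room temperature. Residual ATP read by Kinase-Glo Plus luminescence after 10 min.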

Assay [4] can be described thus: Validation screen for small molecules that induce DNA re-replication in SW480 colon adenocarcinoma cells (AID 504364). Note: 0% is about no effect. The essentials:
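SW480 cells seeded at 250 per well were exposed to compound or DMSO for 48 hr at 37 C, 5% CO2, then stained with Hoechst for 40 min. DNA content per nucleus was imaged (405 nm ex, 500-530 nm em).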

The target of assay [5] is Peptidyl-prolyl cis-trans isomerase NIMA-interacting 1 (Homo sapiens) (UniProt Q13526). Briefly: qHTS Validation Assay to Find Inhibitors of Pin1 (AID 504536; active = well fitted inhibition curve with a large enough effect in the polarisation, with a control signal flat, not every such curve was filed as active; the % refers to the polarisation;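 note: 0% = full Pin1 enzyme wells and -100% = no-enzyme wells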). An outline of the steps: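 Fluorescence polarization competition: compounds (titration) displace HiFluor-488-labeled Pin1-1b peptide from Pin1 (0.3 uM final) in pH 7.5 HEPES buffer with DTT, 10 min at room temperature; %Activity normalized to no-enzyme wells, curves fitted.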

Assay [6] addresses Ubiquitin carboxyl-terminal hydrolase 1 (Homo sapiens) (UniProt O94782). In words: Inhibitors of USP1/UAF1: Pilot qHTS (AID 504865).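 Note: rhodamine fluorescence freed from ubiquitin-rhodamine substrate followed over time; top concentration of the series differs between compounds; % is set by controls: 0 for no effect and ±100 for the full control effect; nearly all actives have a fitted effect of over 35% in size.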 The essentials:
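USP1/UAF1 complex (1nM) preincubated with compound 15 min at room temperature, then Ub-Rho substrate (150nM final) added. Fluorescence read kinetically at 480/540 nm, 6 reads every 60 seconds. Buffer: 50mM HEPES pH 7.8, 0.5mM EDTA, 0.1 mg/ml BSA, 1mM TCEP, 0.01% Tween-20.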

A short description of assay [7]: qHTS for Inhibitors of ATXN expression: Validation of Cytotoxic Assay (AID 588349). Note: % is set by controls: 0 for no effect and ±100 for the full control effect. An outline of the steps:
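HEK293 cells were dosed with titrated compounds for 72 hr at 37 degrees C. Viability was read by CellTiter Glo luminescence, with intracellular ATP as the marker of cell survival.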

A short description of assay [8]: qHTS for Inhibitors of ATXN expression: Validation (AID 588378). Note: series mostly up to about 57 µM; % is set by controls: 0 for no effect and ±100 for the full control effect; nearly all actives have a fitted effect of over 75% in size. An outline of the steps:
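Luminescence from an ATXN2-FFLuc reporter in HEK293 cells served as read-out after 24 h compound treatment at 37 degrees C; CellTiter-Fluor fluorescence was recorded first to assess viability.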

The target in assay [9] is Voltage-gated inwardly rectifying potassium channel KCNH2 (Homo sapiens) (UniProt Q12809). In words: qHTS Assay for Small Molecule Inhibitors of the Human hERG Channel Activity (AID 588834).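 Note: top concentration of the series differs between compounds; % is set by controls: 0 for no effect and ±100 for the full control effect; lower thallium flux fluorescence means stronger hERG block; nearly all actives have a fitted effect of over 50% in size.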 The essentials:
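U2OS cells transduced with hERG via BacMam (MOI ~100), plated 2000/well, loaded with FluxOR thallium dye, compound ~10 min, then stimulation buffer; fluorescence decrease read kinetically; AC50 from Hill fits.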

The target in assay [10] is Glutaminase kidney isoform, mitochondrial (Homo sapiens) (UniProt O94925). Briefly: qHTS for Inhibitors of Glutaminase (GLS): LOPAC Validation (AID 624146).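 Note: glutamate product detected by oxidase and peroxidase coupled Amplex red fluorescence gain; series mostly up to about 46 µM; % is set by controls: 0 for no effect and ±100 for the full control effect; nearly all actives have a fitted effect of over 60% in size.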 An outline of the steps:
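Human kidney-isoform GLS in 45 mM KH2PO4 pH 8.2, 0.02% Tween-20, with compound, started with 1mM L-Glutamine (added stock). Glutamate oxidase/HRP/Amplex red coupled fluorescence read at start and after 30 min at RT.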

Assay [11] can be described thus: qHTS of Trypanosoma Brucei Inhibitors: LOPAC Validation (AID 624147). Note: 0% is about no effect. The essentials:
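ADP (130 uM final) triggers the TbPYK reaction after compound addition; incubation is 45 min at room temperature. Kinase-Glo Plus is then added and luminescence imaged. Normalized data are fitted to concentration-effect curves.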

The target in assay [12] is Glucagon-like peptide 1 receptor (Homo sapiens) (UniProt P43220). Briefly: qHTS of GLP-1 Receptor Agonists: LOPAC Validation (AID 624148).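 Note: luminescence from a luciferase reporter switched on by cAMP; 0% is about no effect; higher luminescence signal means agonism.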 The essentials: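 Agonism scored as increased luciferase luminescence driven by cAMP in HEK293 clones carrying GLP-1R. Cells settled 12 hours, received compound for 4-6 hr at 37 deg C, 5% CO2, and were read after 12 min detection reagent at RT.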

A short description of assay [13]: qHTS of Nrf2 Activators: LOPAC Validation (AID 624149). Note: 0% is about no effect. An outline of the steps: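 AREc32 cells carrying an ARE-driven firefly luciferase were grown overnight in OPTI-MEM with 5% FBS, then exposed to compounds for 24 hr at 37 deg C. Luciferase signal was read after 30 min with Steady-Glo at RT.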
The nature of assay [14]: HTS Assay for Allosteric Antagonists of the Human D2 Dopamine Receptor: Hit Validation in HTRF (AID 624455).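 Note: stable D1 dopamine receptor cell line scored for blocking the D1 response; % is set by controls: 0 for no effect and ±100 for the full control effect.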 The essentials: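 Hits were examined in an HTRF assay using cells stably expressing the D1 dopamine receptor, scoring inhibition of the D1-mediated response. The preceding primary screen tracked calcium flux after an EC80 dopamine addition in force-coupled, inducible Hek293 Trex D2 cells.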
(In TR-FRET formats the signal depends on donor and acceptor labels being close together.)

Assay [15] concerns the target Arylsulfatase A (Homo sapiens) (UniProt P15289). Briefly: qHTS screen for enhancers of Arylsulfatase A (ASA1): LOPAC Validation Assay (AID 720538). Note: 0% is about no effect. An outline of the steps: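 SV40-transformed skin fibroblasts from an MLD patient (ASA-I179S) were treated with compounds for 48h at 37 degree C, then lysed with 0.5mM pNCS final substrate for 14h at room temperature; NaOH stop, fluorescence read (Ex=525 nm; Em=598 nm).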

Assay [16] in a line: qHTS for compounds that reverse cellular toxicity of Amyloid beta (A-beta) peptide in yeast: LOPAC Validation Assay (AID 720559).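 Note: plate controls were DMSO for no effect and equimolar ferric chloride plus clioquinol rescue for full effect.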 The essentials: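 Yeast cells expressing toxic A-beta were combined with pinned compounds in growth medium and incubated 48 hr at 30 C. Growth was read as absorbance at 600 nm and normalized to DMSO and to an equimolar FeCl3/clioquinol positive control.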

Assay [17] can be described thus: qHTS for Activators of Parkin Expression: LOPAC Validation Assay (NLuc Reporter) (AID 720572;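 note: 0% = DMSO and 100% = positive control compound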). The essentials: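 Parkin promoter-driven FLuc/NLuc neuronal reporter cells; 24 h plating, 7-pt dose response, 24 h at 37 C/5% CO2; FLuc then NanoLuc reagent, 10 min each, luminescence; DMSO/positive control normalized.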
Assay [18] deals with T1, Hexokinase-4 (Homo sapiens) + Glucokinase regulatory protein (Homo sapiens) (UniProt P35557+Q14397). In words: qHTS assay for inhibitors of recombinant human GCK-GKRP interaction: Diaphorase-coupled assay (AID 743205). An outline of the steps:
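GST-GCK (10 nM) with FLAG-GKRP (10 nM), 5 mM glucose and 0.4 mM ATP in pH 7.6 Hepes; compounds preincubated 20 min with substrate. G6PDH/diaphorase coupling converts resazurin to resorufin, read kinetically (ex 525/em 590 nm) for 30 min.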

For assay [19], the target named is T1, Hexokinase-4 (Homo sapiens) + Glucokinase regulatory protein (Homo sapiens). In words: qHTS assay for inhibitors of recombinant human GCK-GKRP interaction: ADP-Glo assay (AID 743206).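 Note: plate controls were DMSO plus enzyme for no effect and no enzyme for full effect.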 An outline of the steps:
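GST-GCK and FLAG-GKRP (15 nM each in the dispensed mix, with 2 uM S6P) react with 0.4 mM ATP and 5 mM glucose (final) in Hepes pH 7.6 for 60 min at room temperature. ADP is measured by ADP-Glo luminescence.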

Inconclusive results are not listed. Activity calls are given as the source filed them. Unless noted, calls come from the whole dose curve; as a rule, active = well fitted curve in the direction sought with a large enough effect; inconclusive = small, poorly fitted or top-dose-only effect, or another doubt; inactive = no such curve, though single readings can be large; an effect the other way counts as inactive or inconclusive.

T1 sequence (P35557 whole entry, looked up): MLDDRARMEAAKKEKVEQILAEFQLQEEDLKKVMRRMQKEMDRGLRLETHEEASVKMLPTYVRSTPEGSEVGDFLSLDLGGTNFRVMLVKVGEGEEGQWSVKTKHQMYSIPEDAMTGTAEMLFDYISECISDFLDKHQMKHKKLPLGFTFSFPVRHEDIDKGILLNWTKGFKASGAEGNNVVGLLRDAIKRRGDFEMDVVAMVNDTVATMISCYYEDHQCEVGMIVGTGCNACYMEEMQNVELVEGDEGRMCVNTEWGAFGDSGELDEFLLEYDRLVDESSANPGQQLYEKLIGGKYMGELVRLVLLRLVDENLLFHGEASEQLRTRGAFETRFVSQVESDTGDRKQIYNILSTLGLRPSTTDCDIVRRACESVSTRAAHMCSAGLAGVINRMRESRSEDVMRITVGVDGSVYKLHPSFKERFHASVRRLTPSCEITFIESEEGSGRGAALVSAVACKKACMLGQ
T1 sequence (Q14397 whole entry, looked up): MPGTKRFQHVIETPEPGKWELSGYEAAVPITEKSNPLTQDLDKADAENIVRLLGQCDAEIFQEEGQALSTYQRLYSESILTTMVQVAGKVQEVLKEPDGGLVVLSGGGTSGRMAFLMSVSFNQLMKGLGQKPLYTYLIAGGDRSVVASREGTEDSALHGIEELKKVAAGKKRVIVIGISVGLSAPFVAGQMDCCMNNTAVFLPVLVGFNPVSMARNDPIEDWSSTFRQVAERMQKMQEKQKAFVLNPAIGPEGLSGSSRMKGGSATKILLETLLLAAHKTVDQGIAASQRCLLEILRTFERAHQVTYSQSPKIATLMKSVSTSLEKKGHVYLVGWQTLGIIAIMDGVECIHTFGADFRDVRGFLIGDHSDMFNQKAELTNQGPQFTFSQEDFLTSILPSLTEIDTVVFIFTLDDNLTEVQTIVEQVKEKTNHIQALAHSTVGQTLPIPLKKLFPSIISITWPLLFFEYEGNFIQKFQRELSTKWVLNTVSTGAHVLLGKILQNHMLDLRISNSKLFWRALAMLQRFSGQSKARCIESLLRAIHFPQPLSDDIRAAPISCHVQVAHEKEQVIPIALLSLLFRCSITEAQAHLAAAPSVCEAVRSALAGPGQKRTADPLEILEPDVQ
Chain of Voltage-gated inwardly rectifying potassium channel KCNH2 (Homo sapiens) (Q12809 whole entry, looked up): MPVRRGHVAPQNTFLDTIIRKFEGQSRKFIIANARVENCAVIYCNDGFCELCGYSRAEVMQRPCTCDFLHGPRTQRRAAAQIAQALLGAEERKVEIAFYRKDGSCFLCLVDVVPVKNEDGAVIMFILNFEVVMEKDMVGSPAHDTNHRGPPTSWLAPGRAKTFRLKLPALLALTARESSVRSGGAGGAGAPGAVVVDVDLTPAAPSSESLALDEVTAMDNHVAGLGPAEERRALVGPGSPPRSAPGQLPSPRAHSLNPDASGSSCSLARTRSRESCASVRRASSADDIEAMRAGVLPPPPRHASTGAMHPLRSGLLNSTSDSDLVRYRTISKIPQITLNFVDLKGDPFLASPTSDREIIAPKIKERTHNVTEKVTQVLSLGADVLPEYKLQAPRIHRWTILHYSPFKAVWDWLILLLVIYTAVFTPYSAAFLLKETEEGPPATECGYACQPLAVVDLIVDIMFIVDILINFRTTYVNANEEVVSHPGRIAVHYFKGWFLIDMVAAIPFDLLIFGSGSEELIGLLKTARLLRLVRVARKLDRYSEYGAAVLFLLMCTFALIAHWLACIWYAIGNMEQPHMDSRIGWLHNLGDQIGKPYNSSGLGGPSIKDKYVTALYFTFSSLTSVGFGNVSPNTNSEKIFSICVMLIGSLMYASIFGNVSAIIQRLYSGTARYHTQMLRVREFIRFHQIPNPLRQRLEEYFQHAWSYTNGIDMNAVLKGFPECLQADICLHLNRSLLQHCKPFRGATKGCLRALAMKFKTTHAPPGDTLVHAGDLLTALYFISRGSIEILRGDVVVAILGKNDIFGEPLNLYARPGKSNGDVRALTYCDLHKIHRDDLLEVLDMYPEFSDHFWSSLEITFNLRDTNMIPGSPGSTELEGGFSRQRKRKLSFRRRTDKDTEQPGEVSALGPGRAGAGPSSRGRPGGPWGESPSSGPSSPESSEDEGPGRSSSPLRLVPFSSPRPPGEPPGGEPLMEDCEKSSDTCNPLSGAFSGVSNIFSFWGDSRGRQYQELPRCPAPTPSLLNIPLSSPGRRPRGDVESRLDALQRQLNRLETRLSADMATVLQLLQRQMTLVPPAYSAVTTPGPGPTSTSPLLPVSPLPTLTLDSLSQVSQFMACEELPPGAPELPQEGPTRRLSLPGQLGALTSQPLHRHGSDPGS
Chain of Glucagon-like peptide 1 receptor (Homo sapiens) (P43220 whole entry, looked up): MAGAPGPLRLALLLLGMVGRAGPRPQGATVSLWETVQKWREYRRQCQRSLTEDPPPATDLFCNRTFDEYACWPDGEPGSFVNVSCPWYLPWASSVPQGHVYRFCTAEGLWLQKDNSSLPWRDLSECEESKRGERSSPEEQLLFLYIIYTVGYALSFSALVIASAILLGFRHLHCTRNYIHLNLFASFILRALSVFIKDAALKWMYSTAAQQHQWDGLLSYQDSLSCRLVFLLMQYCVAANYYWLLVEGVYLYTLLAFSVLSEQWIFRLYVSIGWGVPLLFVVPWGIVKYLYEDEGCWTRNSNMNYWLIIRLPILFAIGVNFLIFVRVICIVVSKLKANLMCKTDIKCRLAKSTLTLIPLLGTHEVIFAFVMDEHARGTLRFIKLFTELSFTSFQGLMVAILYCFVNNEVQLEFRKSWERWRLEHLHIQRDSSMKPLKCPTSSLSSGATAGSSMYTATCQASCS
Chain of Peptidyl-prolyl cis-trans isomerase NIMA-interacting 1 (Homo sapiens) (Q13526 whole entry, looked up): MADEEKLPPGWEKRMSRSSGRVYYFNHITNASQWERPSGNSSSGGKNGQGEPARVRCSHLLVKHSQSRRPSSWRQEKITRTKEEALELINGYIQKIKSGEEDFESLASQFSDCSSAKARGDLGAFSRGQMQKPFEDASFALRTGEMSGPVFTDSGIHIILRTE
Chain of Ubiquitin carboxyl-terminal hydrolase 1 (Homo sapiens) (O94782 whole entry, looked up): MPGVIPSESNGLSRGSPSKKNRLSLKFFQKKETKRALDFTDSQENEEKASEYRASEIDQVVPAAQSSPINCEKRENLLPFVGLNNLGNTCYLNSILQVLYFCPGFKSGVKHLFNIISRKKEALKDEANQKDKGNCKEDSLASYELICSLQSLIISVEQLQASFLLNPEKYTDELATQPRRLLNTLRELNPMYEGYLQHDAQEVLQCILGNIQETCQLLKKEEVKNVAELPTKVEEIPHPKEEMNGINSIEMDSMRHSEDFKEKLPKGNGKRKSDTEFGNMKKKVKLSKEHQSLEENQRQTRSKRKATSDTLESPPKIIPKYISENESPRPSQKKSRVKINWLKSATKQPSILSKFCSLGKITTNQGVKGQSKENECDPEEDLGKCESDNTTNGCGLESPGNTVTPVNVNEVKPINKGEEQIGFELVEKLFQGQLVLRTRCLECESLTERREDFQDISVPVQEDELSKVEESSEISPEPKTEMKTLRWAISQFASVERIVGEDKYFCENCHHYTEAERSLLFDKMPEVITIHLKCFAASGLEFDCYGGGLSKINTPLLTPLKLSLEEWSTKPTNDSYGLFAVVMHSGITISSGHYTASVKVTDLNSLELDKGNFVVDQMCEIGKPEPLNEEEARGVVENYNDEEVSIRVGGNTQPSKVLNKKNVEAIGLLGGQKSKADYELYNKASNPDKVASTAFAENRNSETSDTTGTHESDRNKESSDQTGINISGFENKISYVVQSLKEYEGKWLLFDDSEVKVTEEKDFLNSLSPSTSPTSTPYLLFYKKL
Chain of Galactokinase (Homo sapiens) (P51570 whole entry, looked up): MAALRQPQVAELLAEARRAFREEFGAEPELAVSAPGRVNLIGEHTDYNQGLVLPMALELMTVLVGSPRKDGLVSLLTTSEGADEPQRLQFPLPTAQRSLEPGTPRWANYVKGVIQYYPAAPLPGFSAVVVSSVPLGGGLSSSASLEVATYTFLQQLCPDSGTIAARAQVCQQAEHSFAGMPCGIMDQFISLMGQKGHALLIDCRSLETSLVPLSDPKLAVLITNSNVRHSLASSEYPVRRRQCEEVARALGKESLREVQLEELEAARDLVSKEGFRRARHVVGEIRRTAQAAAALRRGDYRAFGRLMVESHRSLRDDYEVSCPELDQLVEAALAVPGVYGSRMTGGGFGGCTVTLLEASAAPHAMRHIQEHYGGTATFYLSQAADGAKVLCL
Chain of Glutaminase kidney isoform, mitochondrial (Homo sapiens) (O94925 whole entry, looked up, canonical isoform): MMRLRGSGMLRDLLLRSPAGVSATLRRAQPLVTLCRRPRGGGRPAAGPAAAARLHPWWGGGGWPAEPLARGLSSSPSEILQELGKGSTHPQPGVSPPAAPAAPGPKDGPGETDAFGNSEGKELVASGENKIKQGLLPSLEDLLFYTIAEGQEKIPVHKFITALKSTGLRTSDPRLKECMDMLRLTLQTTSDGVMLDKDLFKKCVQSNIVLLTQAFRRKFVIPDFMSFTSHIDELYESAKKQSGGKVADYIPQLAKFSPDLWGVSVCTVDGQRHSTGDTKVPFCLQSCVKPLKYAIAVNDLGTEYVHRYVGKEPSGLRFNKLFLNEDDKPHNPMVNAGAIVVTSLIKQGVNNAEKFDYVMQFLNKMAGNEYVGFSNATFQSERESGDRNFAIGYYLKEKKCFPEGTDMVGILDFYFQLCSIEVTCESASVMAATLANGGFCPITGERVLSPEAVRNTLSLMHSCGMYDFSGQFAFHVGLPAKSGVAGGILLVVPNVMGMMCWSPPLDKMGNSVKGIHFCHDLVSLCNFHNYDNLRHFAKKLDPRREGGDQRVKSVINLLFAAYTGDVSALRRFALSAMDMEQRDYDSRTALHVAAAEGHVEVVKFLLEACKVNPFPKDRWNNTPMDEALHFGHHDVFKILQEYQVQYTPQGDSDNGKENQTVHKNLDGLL

As to `Cc1cccc(/C=C/c2ccccc2)n1`, the viability change in assay [1] is -2.71%. Also, the compound was called inactive in [2], in [3], in assay [4], in assay [11], in assay [12] and in assay [13]. In addition, the result in assay [14], in assay [16], in [17], in assay [18] and in assay [19] was inactive. The Potency entry in assay [5], in [6], in assay [7], in assay [8], in [9] and in assay [10] was “inactive” each time. Moreover, in assay [15], the Potency entry is “inactive”.

Values taken from PubChem BioAssay (NCATS).
